What was measured:
Experiment in all cases: log2 ratio of Biotin-Ahx-Ub-VS probe labelling (fragment/DMSO); higher = less target engagement (more negative = stronger competition), active = hit call of the paper (q ≤ 0.05, log2 ratio ≤ -1)
Details in all cases: compound concentration: 200 uM; treatment time: 3 h
[1] = molecular target: T1, OTUD6B (UniProt Q8N6M0)
T1 sequence (whole entry): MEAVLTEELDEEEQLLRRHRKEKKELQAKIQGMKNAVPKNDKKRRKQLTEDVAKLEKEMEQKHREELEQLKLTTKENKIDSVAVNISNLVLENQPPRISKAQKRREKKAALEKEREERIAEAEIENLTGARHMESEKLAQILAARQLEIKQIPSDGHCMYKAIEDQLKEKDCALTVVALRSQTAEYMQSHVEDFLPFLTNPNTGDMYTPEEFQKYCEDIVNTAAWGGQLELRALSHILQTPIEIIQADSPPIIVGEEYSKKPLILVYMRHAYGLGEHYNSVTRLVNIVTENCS
How it was run: (§1)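 The table lists average log2 ratios of fragment over vehicle, from an unpaired t-test on global-median-normalised Spectronaut label-free quantities. Proteins with ≥2 unique peptides were used. Samples were HEK293T lysate (495 µg) treated in triplicate with fragment at 200 µM or vehicle for 3 h, then with Biotin-Ahx-Ub-VS (0.5 µM final) for 1 h, with labelled DUBs NeutrAvidin-enriched and run by diaPASEF LC-MS/MS.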

[2] = molecular target: T2, OTUD7B (UniProt Q6GQQ9)
T2 sequence (whole entry): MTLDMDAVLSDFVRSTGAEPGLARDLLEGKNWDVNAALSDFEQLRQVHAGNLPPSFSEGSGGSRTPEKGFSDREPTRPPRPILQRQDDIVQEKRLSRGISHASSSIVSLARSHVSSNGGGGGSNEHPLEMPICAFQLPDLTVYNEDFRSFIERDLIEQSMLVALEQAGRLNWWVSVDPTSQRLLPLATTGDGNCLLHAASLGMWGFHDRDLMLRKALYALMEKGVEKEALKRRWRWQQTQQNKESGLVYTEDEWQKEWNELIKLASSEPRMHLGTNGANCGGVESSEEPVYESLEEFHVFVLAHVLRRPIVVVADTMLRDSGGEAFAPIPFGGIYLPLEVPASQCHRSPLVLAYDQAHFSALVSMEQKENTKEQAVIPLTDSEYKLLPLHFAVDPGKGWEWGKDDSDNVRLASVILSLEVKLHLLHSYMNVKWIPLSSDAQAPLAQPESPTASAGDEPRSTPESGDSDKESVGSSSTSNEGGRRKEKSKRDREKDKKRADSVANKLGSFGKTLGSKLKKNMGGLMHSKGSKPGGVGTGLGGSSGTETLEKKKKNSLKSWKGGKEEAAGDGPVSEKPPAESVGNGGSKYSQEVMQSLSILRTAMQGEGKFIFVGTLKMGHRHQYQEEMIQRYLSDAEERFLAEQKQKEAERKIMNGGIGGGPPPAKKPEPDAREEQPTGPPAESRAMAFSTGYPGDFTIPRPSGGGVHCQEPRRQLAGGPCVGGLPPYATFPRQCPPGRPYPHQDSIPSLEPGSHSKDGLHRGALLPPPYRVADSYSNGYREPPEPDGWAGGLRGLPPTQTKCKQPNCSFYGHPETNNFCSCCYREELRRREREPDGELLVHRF
How it was run: as §1

[3] = molecular target: PRPF8 (UniProt Q6P2Q9)
How it was run: as §1

[4] = molecular target: T3, PSMD7 (UniProt P51665)
T3 sequence (whole entry): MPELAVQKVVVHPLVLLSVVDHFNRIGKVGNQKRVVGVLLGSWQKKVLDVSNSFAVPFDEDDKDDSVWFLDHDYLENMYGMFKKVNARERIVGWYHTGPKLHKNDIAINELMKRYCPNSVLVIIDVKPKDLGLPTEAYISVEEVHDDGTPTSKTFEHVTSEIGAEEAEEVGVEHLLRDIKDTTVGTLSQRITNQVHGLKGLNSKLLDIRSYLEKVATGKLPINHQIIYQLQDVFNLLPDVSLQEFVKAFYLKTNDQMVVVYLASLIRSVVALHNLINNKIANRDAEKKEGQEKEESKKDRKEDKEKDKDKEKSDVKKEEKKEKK
How it was run: as §1

[5] = molecular target: UCHL1 (UniProt P09936)
How it was run: as §1

[6] = molecular target: T4, UCHL3 (UniProt P15374)
T4 sequence (whole entry): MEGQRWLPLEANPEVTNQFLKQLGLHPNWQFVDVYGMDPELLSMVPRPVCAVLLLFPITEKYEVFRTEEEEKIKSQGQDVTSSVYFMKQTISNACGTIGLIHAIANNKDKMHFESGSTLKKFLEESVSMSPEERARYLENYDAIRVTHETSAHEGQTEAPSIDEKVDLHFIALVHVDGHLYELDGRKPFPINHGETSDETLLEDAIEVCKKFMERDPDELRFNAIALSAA
How it was run: as §1

[7] = molecular target: T5, UCHL5 (UniProt Q9Y5K5)
T5 sequence (whole entry): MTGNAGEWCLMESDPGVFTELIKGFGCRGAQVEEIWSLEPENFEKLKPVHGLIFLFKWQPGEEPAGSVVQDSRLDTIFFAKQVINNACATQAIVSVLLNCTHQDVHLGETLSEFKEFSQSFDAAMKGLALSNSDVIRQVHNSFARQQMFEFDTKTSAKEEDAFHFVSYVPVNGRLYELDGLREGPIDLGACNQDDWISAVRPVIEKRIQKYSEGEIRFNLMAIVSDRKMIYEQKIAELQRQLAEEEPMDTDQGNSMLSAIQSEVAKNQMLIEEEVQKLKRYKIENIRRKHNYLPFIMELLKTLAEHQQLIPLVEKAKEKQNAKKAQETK
How it was run: as §1

[8] = molecular target: USP10 (UniProt Q14694)
How it was run: as §1

[9] = molecular target: T6, USP15 (UniProt Q9Y4E8)
T6 sequence (whole entry): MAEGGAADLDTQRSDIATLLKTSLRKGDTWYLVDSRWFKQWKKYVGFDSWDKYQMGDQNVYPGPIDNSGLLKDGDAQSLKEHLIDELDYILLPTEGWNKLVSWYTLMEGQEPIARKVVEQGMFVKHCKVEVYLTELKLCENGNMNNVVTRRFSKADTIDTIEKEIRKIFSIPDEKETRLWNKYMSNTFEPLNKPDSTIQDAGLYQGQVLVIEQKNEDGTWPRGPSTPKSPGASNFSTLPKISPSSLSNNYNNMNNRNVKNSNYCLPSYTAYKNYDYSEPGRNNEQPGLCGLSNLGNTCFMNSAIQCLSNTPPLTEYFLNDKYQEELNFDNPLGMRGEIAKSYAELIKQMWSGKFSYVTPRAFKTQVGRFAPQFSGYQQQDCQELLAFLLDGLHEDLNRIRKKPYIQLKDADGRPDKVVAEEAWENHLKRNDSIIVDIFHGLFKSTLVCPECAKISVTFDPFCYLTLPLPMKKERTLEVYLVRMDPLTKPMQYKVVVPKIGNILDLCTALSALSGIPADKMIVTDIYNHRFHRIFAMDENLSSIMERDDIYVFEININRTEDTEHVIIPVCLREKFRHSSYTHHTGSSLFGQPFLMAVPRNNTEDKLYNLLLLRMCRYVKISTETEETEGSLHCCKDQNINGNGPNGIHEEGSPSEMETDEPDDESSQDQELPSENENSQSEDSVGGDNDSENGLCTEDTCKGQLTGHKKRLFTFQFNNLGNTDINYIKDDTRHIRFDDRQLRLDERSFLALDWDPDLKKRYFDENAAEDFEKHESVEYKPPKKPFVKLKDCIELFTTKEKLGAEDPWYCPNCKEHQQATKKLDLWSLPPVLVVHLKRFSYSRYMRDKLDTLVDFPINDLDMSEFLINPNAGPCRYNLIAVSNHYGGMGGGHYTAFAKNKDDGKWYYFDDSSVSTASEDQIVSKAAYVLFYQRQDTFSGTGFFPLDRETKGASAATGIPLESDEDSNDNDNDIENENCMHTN
How it was run: as §1

[10] = molecular target: USP16 (UniProt Q9Y5T5)
How it was run: as §1

Measured: log2 ratio of Biotin-Ahx-Ub-VS probe labelling

Sequence of UCHL1 (P09936 whole entry, looked up): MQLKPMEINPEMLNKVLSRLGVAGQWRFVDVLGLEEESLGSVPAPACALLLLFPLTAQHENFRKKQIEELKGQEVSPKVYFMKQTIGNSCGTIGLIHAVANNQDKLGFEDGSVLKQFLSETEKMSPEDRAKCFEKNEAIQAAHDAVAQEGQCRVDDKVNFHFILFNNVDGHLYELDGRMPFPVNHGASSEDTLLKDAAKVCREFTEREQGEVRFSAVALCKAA
Sequence of USP16 (Q9Y5T5 whole entry, looked up): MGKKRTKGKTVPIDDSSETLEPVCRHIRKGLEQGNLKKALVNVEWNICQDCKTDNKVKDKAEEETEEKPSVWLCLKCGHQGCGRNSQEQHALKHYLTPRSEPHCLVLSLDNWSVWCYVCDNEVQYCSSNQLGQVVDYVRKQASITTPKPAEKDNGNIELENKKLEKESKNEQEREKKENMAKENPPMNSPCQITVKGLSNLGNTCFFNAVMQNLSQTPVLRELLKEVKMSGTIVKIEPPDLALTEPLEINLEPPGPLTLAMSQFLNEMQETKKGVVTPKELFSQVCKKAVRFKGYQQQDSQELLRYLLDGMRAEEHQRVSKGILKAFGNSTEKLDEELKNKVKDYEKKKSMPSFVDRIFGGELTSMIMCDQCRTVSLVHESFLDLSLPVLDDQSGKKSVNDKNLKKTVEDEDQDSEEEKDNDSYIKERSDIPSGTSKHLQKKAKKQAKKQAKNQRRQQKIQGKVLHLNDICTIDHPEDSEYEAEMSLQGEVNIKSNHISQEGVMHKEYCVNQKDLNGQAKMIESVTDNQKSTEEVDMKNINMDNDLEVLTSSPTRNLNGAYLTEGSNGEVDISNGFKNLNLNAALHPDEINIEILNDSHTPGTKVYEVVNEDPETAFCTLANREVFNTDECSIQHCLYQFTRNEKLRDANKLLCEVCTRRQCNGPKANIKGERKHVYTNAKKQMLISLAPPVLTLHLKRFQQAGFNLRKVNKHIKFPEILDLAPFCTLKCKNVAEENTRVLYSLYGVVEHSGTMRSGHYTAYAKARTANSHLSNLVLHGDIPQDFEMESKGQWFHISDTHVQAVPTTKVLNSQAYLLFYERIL
Sequence of USP10 (Q14694 whole entry): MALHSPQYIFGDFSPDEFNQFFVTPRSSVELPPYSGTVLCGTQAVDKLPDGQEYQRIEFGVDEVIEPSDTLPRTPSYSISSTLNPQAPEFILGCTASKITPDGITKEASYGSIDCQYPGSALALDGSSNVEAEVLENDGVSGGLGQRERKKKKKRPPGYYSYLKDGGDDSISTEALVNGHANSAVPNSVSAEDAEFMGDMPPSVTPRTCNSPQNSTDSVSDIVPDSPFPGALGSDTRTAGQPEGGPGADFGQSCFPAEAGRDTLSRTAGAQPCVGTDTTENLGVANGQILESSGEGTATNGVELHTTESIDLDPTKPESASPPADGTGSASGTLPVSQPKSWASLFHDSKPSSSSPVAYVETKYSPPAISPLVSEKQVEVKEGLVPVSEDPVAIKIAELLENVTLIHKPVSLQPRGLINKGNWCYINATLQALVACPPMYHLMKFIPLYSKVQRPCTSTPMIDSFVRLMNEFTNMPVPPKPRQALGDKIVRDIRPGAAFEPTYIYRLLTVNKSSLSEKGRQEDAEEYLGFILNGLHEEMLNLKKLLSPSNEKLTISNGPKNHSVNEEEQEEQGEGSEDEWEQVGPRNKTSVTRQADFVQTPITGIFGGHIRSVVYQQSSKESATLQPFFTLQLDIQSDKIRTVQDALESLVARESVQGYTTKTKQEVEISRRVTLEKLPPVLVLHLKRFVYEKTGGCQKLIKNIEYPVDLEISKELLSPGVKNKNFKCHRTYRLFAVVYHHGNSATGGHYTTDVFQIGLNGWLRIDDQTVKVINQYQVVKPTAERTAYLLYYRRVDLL

Cc1cnc2[nH]cc(CCNC(=O)CCl)c2c1
inactive: [1] 0.00839 | [2] -0.562 | [3] -0.0916 | [4] -0.297 | [5] -0.85 | [6] 0.0619 | [7] -0.065 | [8] -0.0977 | [9] -0.336 | [10] 0.0147

— the supplement of paper PMC11732987, “Enantioselective OTUD7B fragment discovery through chemoproteomics screening and high-throughput optimisation” (Communications Chemistry, 2025)
